# A selection: hits, their analogues and other compounds. The true share with any hit is near 4.1%.
# tim23-1 inh: growth inhibitors of tim23-1 mutant yeast; 1.3% of 330,000 active; S. cerevisiae tim23-1 growth, BacTiter-Glo luminescence, 24 h; inhibition, % at 20 µM;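 active = growth inhibition of the mutant yeast at or above 50%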;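 note: temperature-sensitive mutant grown at 25 °C; plate controls were DMSO-treated mutant yeast for no effect and medium wells lacking yeast for full effect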
# PfHsp90 set2: reduces growth (ATP signal) of yeast expressing P. falciparum Hsp90; S. cerevisiae expressing PfHsp90, BacTiter-Glo ATP, 48 h; yeast lacking PDR1 and PDR3 efflux regulators; 0.32% of 310,000 active; AID 504621; inhibition, % at 9.4 µM;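 active = every replicate shows inhibition above about 80%, whatever the replicate mean, limit read from the data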;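 note: 0% = DMSO neutral controls and 100% = 20 µM radicicol positive controls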
# NLRP3 yeast inh: NALP3 inhibition in yeast; Yeast reconstituted NLRP3/ASC/caspase-1, beta-gal luminescence, 24 h; inhibition, % at 10 µM; 0.39% of 330,000 active; AID 2825;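 active = inhibition of 50% or more; inactive = inhibition below 50%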;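 note: plate controls were induced DMSO wells for no effect and uninduced yeast grown without galactose for full effect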
# TIM10 inh: growth inhibitors of TIM10 yeast strain | S. cerevisiae TIM10 strain growth, BacTiter-Glo luminescence, 24 h | 1.4% of 330,000 active | inhibition, % at 10 µM | AID 463195;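 active = inhibition of 40% or more at the single tested concentration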;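 note: wild-type TIM10 isogenic control strain grown at permissive 25 °C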
# NALP1 yeast inh: blocks the NALP1 inflammasome reconstituted in yeast; S. cerevisiae NALP1/ASC/caspase-1 growth, X-gal OD620, 72 h; inhibition, % at 10 µM; 0.61% of 280,000 active; AID 2071; in the data active = inhibition mostly above about 24%, no sharp cut-off; inactive = mostly below about 32%
# tim10-1 inh: inhibits growth of tim10-1 mutant yeast. 2.2% of 330,000 active. inhibition, % at 20 µM. S. cerevisiae tim10-1 ts strain growth, BacTiter-Glo, 24 h;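 active = inhibition of at least 40%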;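 note: mutant grown at 25 °C; 0% = DMSO wells with yeast and 100% = wells holding no yeast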
# tim10 confirm: confirmation of TIM10 yeast growth inhibitors; shares compounds with TIM10 inh; S. cerevisiae tim10 strain growth, BacTiter-Glo luminescence, 24 h; inhibition, % at 10 µM; 63% of 4,600 active; AID 463215;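 active = inhibition of yeast growth at or above a set limit in either of two replicates at 10 µM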;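 note: this counterscreen used the strain with wild-type TIM10; 0% = yeast with DMSO and 100% = medium wells lacking yeast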
# Active calls of the source: *; / = no result given.
SMILES,tim23-1 inh,PfHsp90 set2,NLRP3 yeast inh,TIM10 inh,NALP1 yeast inh,tim10-1 inh,tim10 confirm
CN(C)CCCNC(=O)C[C@H]1C[C@H](C(=O)N2CCCCC2)[C@@]2(C)c3[nH]c4cc(CCC(=O)N(C)C)ccc4c3CCN2C1=O,20,4,/,-19,/,12,/
O=C(CSCc1ccccc1Br)N/N=C/c1ccccc1C(=O)O,18,-3,1,13,2,6,/
O=C(/C=C/c1ccccc1)OCN1C(=O)c2ccccc2C1=O,19,2,-12,26,2,22,/
O=C(CS(=O)(=O)Cc1ccccc1)N1CCN(c2ccccc2F)CC1,0,-13,3,-11,17,-18,/
Cc1ccc(C(=O)Oc2ccc(C(=O)COC(=O)C3CC(=O)N(Cc4ccco4)C3)cc2)cc1 (stereo not given),21,/,6,41*,-2,40,13
Cc1[nH]nc2c1C(c1ccco1)C(C#N)=C(N)O2 (stereo not given),6,1,6,16,9,0,/
COCCN1CCC(CO)C1 (stereo not given),/,-21,/,/,/,/,/
O=c1oc2ccccc2c(Nc2cccc3ccccc23)c1[N+](=O)[O-],39,1,28,49*,-6,31,36*
O=C(CCS(=O)(=O)c1ccccc1)N(CCCN1CCOCC1)c1nc2ccc(F)cc2s1,35,-4,45,56*,/,30,65*
COc1cc(C(=O)N/N=C(\c2ccccc2)c2ccccn2)cc(OC)c1OC,28,-13,-2,19,21,22,/
COc1ccc(-c2cc(C(=O)N3CCN(c4ccccc4)CC3)no2)cc1OC,-4,/,7,42*,36,23,20
Cc1ccc2nc(C)cc(C(=O)N3CCCC(N4CCN(c5ccccc5C)CC4)C3)c2c1 (stereo not given),26,-17,20,22,6,22,/
CC1Cc2ccccc2N1C(=O)C1CCCN(S(=O)(=O)c2cccc3nsnc23)C1 (stereo not given),33,-8,8,44*,6,34,-27
COc1ccc(C(C)NC(=O)c2ccncc2)cc1OC (stereo not given),6,-12,14,11,26,10,/
CC1(C(=O)N2CC3(CC(c4cccc(NC(=O)CC(c5ccccc5)c5ccccc5)c4)=NO3)C[C@@H]2C(N)=O)CC1 (stereo not given in full),22,-19,16,96*,23,-1,-20
CN(C)C(=O)N1CCN(S(=O)(=O)c2ccc3ccccc3c2)CC1,16,-9,25,1,0,4,/
NNC(=O)c1cn2ccccc2n1,4,-20,7,10,-3,2,/
Cc1cc(C)c(C(=O)C(C)OC(=O)Cn2cnc3c2c(=O)n(C)c(=O)n3C)cc1C (stereo not given),-7,-23,6,58*,/,-17,-33
CCOC(=O)C1CCCN(C(=O)c2ccc3[nH]c4c(c3c2)CC(C)CC4)C1 (stereo not given),43,4,2,73*,/,23,22
COc1ccc(C2=NN(C(N)=S)C(c3ccccc3)C2)cc1 (stereo not given),33,9,22,41*,-4,31,26
COc1ccccc1N1CCN(C(=O)c2ccc([N+](=O)[O-])s2)CC1,35,-3,2,43*,24,25,-13
COc1ccc(S(=O)(=O)n2nc(OC(=O)C3CCCCC3)cc2N)cc1,26,-1,5,46*,3,38,-14
COc1ccc(C2=C(c3ccc(OC)c(OC)c3)CN3CCCCC3C2)cc1 (stereo not given),23,1,14,9,/,12,/
COc1cc(C(C[N+](=O)[O-])c2c(C)[nH]c3ccccc23)ccc1O (stereo not given),25,23,10,29,6,26,/
Cc1ccc(NC(=S)N/N=C2/CCCCc3ccccc32)cc1,37,-96,45,45*,/,27,38*
O=C(CCN1CCN(c2ccccc2)CC1)NNC(=O)Cc1ccc(Br)cc1,-11,9,14,-15,/,-6,/
OCCN1CCN(C(c2cccs2)c2ccc3cccnc3c2O)CC1 (stereo not given),/,/,/,/,-21,/,/
O=C(Nc1cccc2ccccc12)N1CCc2ccccc2C1,15,4,27,40*,1,24,-20
